Sampled rows, rich in hits. Any-hit rate of the full collection: about 10%.
CCT chaperon mod: changes cytosolic chaperonin activity; purified chaperonin ATPase assay, HTRF ADP detection, 30 min; activity change, % (concentration not given with the values), hits read low; 360,000 compounds, 0.3% hits; AID 651819; in the data active = activity change below about -30%
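We incubate TRiC, 40 or 20 nM final, with library compounds at 76 uM and 10 uM ATP for 30 min at 37 °C. ADP formed is detected with Transcreener HTRF reagents after 30 min at room temperature.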
Mm-Cpn inhibitor: M. maripaludis TRiC chaperonin inhibition; purified Mm-Cpn ATPase, ADP Transcreener TR-FRET; Potency, µM (highest dose often 76.9 µM), inactives show at the top dose activity, negative = inhibition, actives largely listed as inhibitors; 330,000 compounds, 0.031% hits; AID 504842; also: potency is read from the fitted curve at half-maximal effect; nearly all actives have a fitted effect of over 80% in size
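Purified archaeal chaperonin (25 nM final) was preincubated with compound for 10 min at 37°C, then ATP (10 uM final) was added for 30 min at 37°C in Tris pH 7.4/KCl/MgCl2/DTT buffer. ADP was quantified by HTRF Transcreener TR-FRET.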
G9a block: G9a (human) methyltransferase inhibition; G9a H3K9 monomethylation, AlphaScreen, 2 h; Potency, µM (highest dose often 102 µM), inactives show at the highest dose activity, negative = inhibition, hits mostly inhibitors; 350,000 compounds, 8.8% hits; also: potency is read from the fitted curve at half-maximal effect; nearly all actives have a fitted effect of over 75% in size
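Chemiluminescent proximity detection of H3K9 monomethylation, read after 10 min bead incubation in the dark. Reaction: 20 nM G9a, 500 nM biotin-H3K9 peptide, 20 uM SAM cofactor, 2 h, room temperature, following 15 min enzyme-compound preincubation.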
Sfp PPTase inh: Sfp phosphopantetheinyl transferase inhibition; Q9F4F7; Biochemical Sfp PPTase activity, qHTS; Potency, µM, inactives show largest response in the series, negative = inhibition, usual class: inhibitors; 310,000 compounds, 3.5% hits; AID 1490;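 also: the enzyme is Sfp with the accession as filed and its product quenches rhodamine fluorescence; potency is read from the fitted curve at half-maximal effect; 0% = enzyme reaction without inhibitor and -100% = no enzyme wells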
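After 15 min at room temperature with compound, 15 nM Sfp received 5 uM rhodamine-CoA plus 12.5 uM BHQ-2-ybbR (50 mM Hepes pH 7.6, 10 mM MgCl2). Rate came from the fluorescence difference over 30 min, ex 525/em 598 nm.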
VDR inhibitor: inhibitors of human vitamin D receptor; 400,000 compounds, 0.93% hits; VDR-SRC2-3 peptide fluorescence polarization, 2 h; P11473; Potency, µM, for inactives: max response, negative = inhibition, usual class: inhibitors; also: potency is read from the fitted curve at half-maximal effect
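Two reagent solutions held at 4 deg C in the dark were dispensed, compounds pinned at 23 nl, and the mixture incubated 2 h at room temperature. Read-out: fluorescence polarization of VDR–SRC2-3 peptide binding.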
PLK1 PBD block: inhibitors of human PLK1 polo-box domain binding; AID 720504; Plk1 PBD binding of FITC phosphopeptide, fluorescence polarization; Potency, µM, without a hit: max response, negative = inhibition, most hits filed as inhibitors; P53350; 360,000 compounds, 2.8% hits; also: potency is read from the fitted curve at half-maximal effect; series mostly up to about 57 µM; nearly all actives have a fitted effect of over 65% in size
Target sequence (P53350 whole entry, looked up, the tested form may be a part): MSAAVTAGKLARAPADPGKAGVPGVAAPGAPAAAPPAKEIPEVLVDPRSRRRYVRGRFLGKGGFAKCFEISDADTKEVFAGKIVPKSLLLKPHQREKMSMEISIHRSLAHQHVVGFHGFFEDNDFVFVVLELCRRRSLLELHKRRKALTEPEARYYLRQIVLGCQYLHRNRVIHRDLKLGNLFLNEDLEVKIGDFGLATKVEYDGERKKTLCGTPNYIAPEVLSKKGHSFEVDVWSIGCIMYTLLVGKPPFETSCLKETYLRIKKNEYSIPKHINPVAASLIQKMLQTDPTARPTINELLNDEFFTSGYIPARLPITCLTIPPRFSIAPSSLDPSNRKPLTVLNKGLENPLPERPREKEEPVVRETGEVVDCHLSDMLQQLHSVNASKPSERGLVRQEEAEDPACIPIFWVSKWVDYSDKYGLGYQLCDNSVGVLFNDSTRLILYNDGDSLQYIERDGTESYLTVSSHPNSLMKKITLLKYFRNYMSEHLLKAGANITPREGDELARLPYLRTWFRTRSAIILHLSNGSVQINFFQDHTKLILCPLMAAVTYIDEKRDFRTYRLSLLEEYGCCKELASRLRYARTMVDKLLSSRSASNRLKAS
Numbers without * were called inactive; u = inconclusive; x = no result shown; [ ] = remark or other dose. Unless noted, calls follow the shape of the dose curve; as a rule, active = well fitted curve in the direction sought with a large enough effect; inconclusive = small, poorly fitted or top-dose-only effect, or another doubt; inactive = no such curve, though single readings can be large; an effect the other way counts as inactive or inconclusive. Unless noted, % is scaled to controls: 0 for no effect and ±100 for the full control effect.

SMILES	CCT chaperon mod	Mm-Cpn inhibitor	G9a block	Sfp PPTase inh	VDR inhibitor	PLK1 PBD block
O=C(Cc1ccccc1)NCC(=O)Nc1ccc(OC(F)(F)F)cc1	-1	-1%	5%	10%	19%	-2%
Cc1ccc(S(=O)(=O)N2CN(Cc3ccco3)c3nc4ccccc4nc32)cc1	-2	-3%	32µM*	-29%	15%	-11%
COc1cccc(-n2c(C)c3c(OC)cccc(=O)c3c2C)c1	-1	-1%	u	50µM*	6%	-28%
O=Cc1c(NCCc2ccc(F)cc2)c2ccccc2[nH]c1=O	-3	-8%	-1%	5%	-19%	-9%
Cc1csc(NC(=O)CSc2nc3[nH]c(=O)cc(O)c3s2)n1	-1	x	x	x	-3%	-7%
CCOc1ccccc1C(=O)Nc1nc2c(s1)CC(C)CC2 (stereo not drawn)	x	x	10µM*	x	10%	x
CCOCCCNC(=O)CN1C(=O)CCn2nc(-c3cccn3C)cc21	x	x	-3%[59 µM]	x	-7%	x
COC(=O)C1=C(C)OC(N)=C(C#N)C1c1c(C)nn(-c2ccccc2)c1Cl (stereo not drawn)	-1	-2%	-3%[12.7 µM]	1%	-5%	-14%
CC(=O)C1=C(O)C(=O)N(c2ccc(O)cc2)C1c1ccccc1F (stereo not drawn)	-2	-1%	79µM*	13%	6%	-7%
O=C(Nc1nnc(SCc2ccccn2)s1)C1CC(=O)N(c2ccc(F)cc2)C1 (stereo not drawn)	0	-3%	28µM*	4%	-10%	-18%
CCCCNC(=O)c1c(C)oc2ncn(CC(C)C)c(=O)c12	x	x	-25%[59 µM]	x	5%	x
O=C(CC1N=C2c3ccccc3N=C(SCc3ccccc3F)N2C1=O)NCCc1ccccc1 (stereo not drawn)	x	x	7%[59 µM]	x	14%	x
O=C(CCCn1c(=S)[nH]c2ccc(Br)cc2c1=O)NCC1CCCO1 (stereo not drawn)	2	-1%	40µM*	12%	9%	-17%
CC(C)Oc1cccc(NC(=O)C2CCN(S(=O)(=O)Cc3ccccc3)CC2)c1	x	x	-26%[59 µM]	x	11%	x
O=[N+]([O-])c1ccc(C[n+]2cccc3ccc4cccnc4c32)cc1	-1	0%	x	14µM*	79µM*	9.5µM*
COc1ccccc1/C=C/c1nc(C#N)c(N2CCN(c3ccccc3)CC2)o1	x	x	-46%[59 µM]	x	9%	x
c1ccc(Nc2ccnc(Nc3ccccc3)n2)cc1	2	2%	-49%	u	-4%	-8%
C=CCSSSCC=C	x	x	-19%[2.33 µM]	40µM*	25µM*	x
C[C@@H]1C(SC2Cn3cnc[n+]3C2)=C(C(=O)[O-])N2C(=O)[C@H]([C@@H](C)O)[C@@H]12 (stereo partly drawn)	x	x	32%[59 µM]	24%	-4%	x
O=C(Nc1cc(S(=O)(=O)N2CCOCC2)ccc1O)c1ccc(NS(=O)(=O)c2ccc(Cl)s2)cc1	-3	-2%	u	2%	-23%	u
COC(=O)c1ccccc1NC(=O)c1noc2c1CSc1ccccc1-2	x	x	u	x	-4%	x
COc1ccc(OC)c(NC(=O)CSc2nccn2-c2cc(C)cc(C)c2)c1	x	x	16µM*	x	13%	x
N#Cc1cc2c(=O)n3ccccc3nc2n(-c2nnc(SCc3ccccc3Cl)s2)c1=O	x	x	0%[59 µM]	x	-1%	x
Cc1cccc(N(CC(=O)NCCSCc2cccc(Cl)c2)S(=O)(=O)c2ccccc2)c1C	x	x	4%[59 µM]	x	-1%	x
c1ccc2c(CSc3nnc(-c4ccncc4)o3)cccc2c1	0	-2%	50µM*	u	-7%	-24%
SMILES	CCT chaperon mod	Mm-Cpn inhibitor	G9a block	Sfp PPTase inh	VDR inhibitor	PLK1 PBD block
Cc1ccc(-c2nc3c(c(=O)[nH]c(=O)n3Cc3ccccc3)n2C)s1	x	-1%	32%[59 µM]	12%	x	x
Cc1ccc(Cn2c(C(=O)Nc3ccc(Cl)cc3)cc3sccc32)cc1	x	x	u	x	11%	x
Cc1c(C)n(Cc2ccc(F)cc2)c2ccc(C(=O)N3CCN(c4ccccn4)CC3)cc12	-6	-1%	32µM*	-4%	3%	0%
Cc1ccc2[nH]c(=O)c(CN(Cc3cccnc3)Cc3nnnn3CCN3CCOCC3)cc2c1	-2	1%	-5%[12.7 µM]	8%	3%	4.7µM*
Cc1ccc(C(=O)OCC(=O)Nc2sc3c(c2C#N)CCCC3)cc1NC(=O)c1ccco1	-2	-1%	22µM*	u	24%	u
CCc1ccccc1N(C)C(=O)c1nn(-c2ccc(OC)cc2)c(=O)c2c1c1ccccc1n2C	x	x	-4%[59 µM]	x	-2%	x
CCC(C)NC(=O)c1c(-c2ccccc2)c(-c2ccccc2)nn(C)c1=O (stereo not drawn)	x	x	-34%[59 µM]	x	6%	x
COc1ccc(/C=N/Nc2nncc3ccccc23)cc1	-2	-1%	u	50µM*	3%	-28%
CCCCn1c(=O)c2oc3ccccc3c2n(Cc2ccc(C)cc2)c1=O	x	x	10%[59 µM]	x	9%	x
COc1ccccc1NS(=O)(=O)c1cc(NC(=O)C2CC2)ccc1N1CCOCC1	x	-3%	8.9µM*	-4%	x	x
CCNC(=S)NNc1ccccc1	0	6%	x	35µM*	-4%	-11%
CC1CC(C)(C)N2C(=O)C3(Nc4ccccc4S3)c3cccc1c32 (stereo not drawn)	0	1%	45µM*	u	5%	-26%
COc1ccc(NC(=O)CN(C)C(=O)Cc2ccc3c(c2)CCC3)cc1	-1	0%	50µM*	-19%	-2%	u
CC(=C1C(=O)c2ccccc2C1=O)N1CCN(c2ccc(F)cc2)CC1	0	-4%	50µM*	5%	-6%	-20%
Cc1cc(C)cc(NC(=O)COCc2cc(-c3ccc4c(c3)OCO4)on2)c1	x	x	6%[59 µM]	x	15%	x
Cc1ccc(-c2nc(NCCN(C)C)c3ccccc3n2)cc1	1	-1%	-5%	18%	2%	-1%
COc1ccc(NC(=O)CN2CCN(c3ccc(F)cc3)CC2)cc1	0	0%	-2%	-3%	-52%	30µM*
CN(C)c1ccc(CNCC2CCCO2)cc1 (stereo not drawn)	-5	1%	u	4%	-7%	-3%
Cc1nc2ccc(NC(=O)c3cc([N+](=O)[O-])cc([N+](=O)[O-])c3Cl)cc2s1	-3	1%	6.3µM*	u	u	2.7µM*

Screening results (PubChem BioAssay)
